Only some compounds are listed: those with a hit (about 0.93% of all), similar ones and a draw of the others.
CIT2 TOR yeast: yeast TOR pathway CIT2-GFP modulation | S. cerevisiae CIT2-GFP strain, flow cytometry, 3 h; 100 means same as DMSO wells | GFP response vs DMSO, % at 10 µM | actives 0.065% (n = 320,000) | AID 2029;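 active = GFP response relative to DMSO above a set limit, near the screen mean plus 3 SD, cut at about 150% in these data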;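 also: ratio of well median GFP fluorescence to mean of DMSO wells on the plate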
RPL19A TOR yeast: alters RPL19A-GFP fluorescence in TOR pathway yeast screen. S. cerevisiae RPL19A-GFP strain, flow cytometry, 3 h; stronger effect = lower value. percent response vs DMSO, % at 10 µM. actives 0.3% (n = 330,000). AID 2025;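 active = percent response vs DMSO below 50%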;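 also: median channel GFP fluorescence of the barcoded RPL19A-GFP strain; lower means less RPL19A-GFP as with rapamycin TOR inhibition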
LAP4-GFP MLPCN: alters LAP4-GFP fluorescence in TOR pathway yeast screen; actives 0.34% (n = 320,000); AID 2023; GFP response vs DMSO, % at 10 µM; S. cerevisiae LAP4-GFP multiplex, flow cytometry GFP, 3 h; median GFP as percent of DMSO wells;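 active = GFP response vs DMSO above a set limit, about the screen mean plus 3 SD, cut at about 150% in these data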
AGP1 TOR yeast: modulators of TOR pathway AGP1-GFP in S. cerevisiae | S. cerevisiae AGP1-GFP multiplex flow cytometry, 3 h; GFP as percent of DMSO wells | GFP response vs DMSO, % at 10 µM | actives 0.02% (n = 320,000);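 active = GFP response relative to DMSO above a set limit, near screen average plus 3 SD, cut at about 150% in these data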;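 also: median GFP channel fluorescence of the gated AGP1 strain per well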
MEP2-GFP yeast: modulators of TOR pathway MEP2-GFP in S. cerevisiae; GFP response vs DMSO, % at 10 µM; AID 2016; S. cerevisiae MEP2-GFP strain, flow cytometry GFP, 3 h; 100% = DMSO control level; actives 0.51% (n = 330,000);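 active = GFP response versus DMSO above a set limit, roughly screen mean plus 3 SD, cut at about 180% in these data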;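 also: median GFP fluorescence of the barcode-gated MEP2-GFP cells per well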
LAP4-GFP pick2: second confirmation of modulators of TOR reporter LAP4-GFP in yeast. AID 2621. GFP response vs DMSO, % at 10 µM. shares compounds with LAP4-GFP MLPCN. S. cerevisiae LAP4-GFP strain, flow cytometry GFP, 3 h. actives 20% (n = 590);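 active = GFP signal as percent of the solvent control above about 150%, meaning raised reporter expression, limit read from the data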
MEP2 cherry2: reconfirmed MEP2-GFP TOR pathway modulator in yeast; shares compounds with LAP4-GFP MLPCN; S. cerevisiae MEP2-GFP strain, flow cytometry GFP, 3 h; GFP response vs DMSO, % at 10 µM; actives 10% (n = 590); AID 2622;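 active = GFP signal above 150% of the solvent control wells, that is a rise of more than half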;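 also: median channel GFP fluorescence of all gated yeast cells per well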
RPL19A GFP CP2: second confirmation of modulators of TOR reporter RPL19A-GFP in yeast | GFP response vs DMSO, % at 10 µM | shares compounds with LAP4-GFP MLPCN | actives 3% (n = 590) | S. cerevisiae RPL19A-GFP strain, flow cytometry GFP, 3 h; stronger effect = lower value; 100% means same as DMSO wells;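 active = under 65% GFP response relative to DMSO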;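 also: median GFP channel fluorescence per well over the all cells gate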
CIT2-GFP pick2: yeast CIT2-GFP TOR reporter modulation, second cherry pick; AID 2624; S. cerevisiae CIT2-GFP strain, flow cytometry GFP, 3 h; DMSO control wells read 100%; actives 8% (n = 590); GFP response vs DMSO, % at 10 µM; shares compounds with LAP4-GFP MLPCN;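 active = GFP response vs DMSO above about 150%, limit read from the data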;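 also: median green fluorescence per well over all gated yeast cells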
AGP1-GFP pick2: second confirmation of modulators of TOR reporter AGP1-GFP in yeast. shares compounds with LAP4-GFP MLPCN. S. cerevisiae AGP1-GFP strain, flow cytometry GFP, 3 h. percent response vs DMSO, % at 10 µM. 590 tested, under 10 active. AID 2643;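 active = over 150 percent of DMSO response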;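 also: median GFP channel fluorescence over all cells without mother daughter split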
s288c autofluor: counter-screen for compound autofluorescence in yeast s288c cells; fluorescence change (kMESF span) at 33 µM; shares compounds with LAP4-GFP MLPCN; S. cerevisiae s288c, 520 nm autofluorescence, flow cytometry, 3 h; stronger effect = higher value; zero means same as solvent-only cells; 610 tested, under 10 active;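 active = fluorescence span over the dose series, or activity score, above about 33, limit read from the data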
Hits are given with their value.

Screening O=C1C=CC(=O)N1c1ccc(O)cc1 returned CIT2 TOR yeast inactive, RPL19A TOR yeast inactive, LAP4-GFP MLPCN 184.7, AGP1 TOR yeast inactive, MEP2-GFP yeast inactive and s288c autofluor inactive.
For CCCc1cc(NCc2ccccn2)n2nc(C)c(-c3ccccc3)c2n1 the results were CIT2 TOR yeast inactive, RPL19A TOR yeast inactive, LAP4-GFP MLPCN 158, AGP1 TOR yeast inactive, MEP2-GFP yeast inactive and s288c autofluor inactive.
`O=C(NCc1ccccc1F)C1CCN(C(=O)Nc2ccc(F)cc2)CC1` gave CIT2 TOR yeast inactive, RPL19A TOR yeast inactive, LAP4-GFP MLPCN inactive, AGP1 TOR yeast inactive and MEP2-GFP yeast inactive.
Screening COc1ccc(OC)c(NC(=O)CSc2nncc3ccccc23)c1 returned CIT2 TOR yeast inactive, RPL19A TOR yeast inactive, LAP4-GFP MLPCN inactive, AGP1 TOR yeast inactive and MEP2-GFP yeast inactive.
`O=C(/C=C/c1cccc(Cl)c1)c1nc2ccccc2[nH]1` gave CIT2 TOR yeast inactive, RPL19A TOR yeast inactive, LAP4-GFP MLPCN 228.5, AGP1 TOR yeast inactive, MEP2-GFP yeast inactive, LAP4-GFP pick2 235.5, MEP2 cherry2 inactive, RPL19A GFP CP2 inactive, CIT2-GFP pick2 inactive, AGP1-GFP pick2 inactive and s288c autofluor inactive.
Screening Cc1cccn2cc(CNS(=O)(=O)c3cccc(F)c3)nc12 returned CIT2 TOR yeast inactive, RPL19A TOR yeast inactive, LAP4-GFP MLPCN inactive, AGP1 TOR yeast inactive and MEP2-GFP yeast inactive.
C=C(C)[C@@H]1CCC2(C(=O)O)CC[C@]3(C)[C@H](CC[C@@H]4[C@@]5(C)CCC(=O)C(C)(C)[C@@H]5CC[C@]43C)[C@@H]12 (stereo partly specified) was read as CIT2 TOR yeast inactive, RPL19A TOR yeast inactive, LAP4-GFP MLPCN inactive, AGP1 TOR yeast inactive and MEP2-GFP yeast inactive.
CC[C@]1(c2ccccc2C)ON(c2ccccc2C(F)(F)F)C1=O was read as CIT2 TOR yeast inactive, RPL19A TOR yeast inactive, LAP4-GFP MLPCN inactive, AGP1 TOR yeast inactive, MEP2-GFP yeast inactive, LAP4-GFP pick2 inactive, MEP2 cherry2 inactive, RPL19A GFP CP2 inactive, CIT2-GFP pick2 inactive, AGP1-GFP pick2 inactive and s288c autofluor inactive.
For Cc1ccc(O)c(N=Nc2ccc(S(=O)(=O)N3CCOCC3)cc2)c1 the results were CIT2 TOR yeast inactive, RPL19A TOR yeast inactive, LAP4-GFP MLPCN inactive, AGP1 TOR yeast inactive and MEP2-GFP yeast inactive.
For O=C(NCc1ccc2c(c1)OCO2)c1c(O)c2cccc3c2n(c1=O)CCC3 the results were CIT2 TOR yeast inactive, RPL19A TOR yeast inactive, LAP4-GFP MLPCN inactive, AGP1 TOR yeast inactive and MEP2-GFP yeast inactive.
`COc1ccc(C(=O)COC(=O)CCc2ccccc2)cc1` gave CIT2 TOR yeast inactive, RPL19A TOR yeast inactive, LAP4-GFP MLPCN inactive, AGP1 TOR yeast inactive and MEP2-GFP yeast inactive.
Screening CC(C)c1ccccc1NC(=S)N1CCN(Cc2ccc3c(c2)OCO3)CC1 returned CIT2 TOR yeast inactive, RPL19A TOR yeast inactive, LAP4-GFP MLPCN inactive, AGP1 TOR yeast inactive and MEP2-GFP yeast inactive.
CC(C)C(=O)N1CCN(c2ccc(NC(=S)NC(=O)c3cc4ccccc4o3)cc2)CC1 was read as CIT2 TOR yeast inactive, RPL19A TOR yeast inactive, LAP4-GFP MLPCN inactive, AGP1 TOR yeast inactive and MEP2-GFP yeast inactive.
`N#Cc1c(N)n(CCCN2CCOCC2)c2nc3ccccc3nc12` gave CIT2 TOR yeast inactive, RPL19A TOR yeast inactive, LAP4-GFP MLPCN inactive, AGP1 TOR yeast inactive and MEP2-GFP yeast inactive.
`COc1ccc(N=Cc2nc(-c3ccccc3)oc2OC(=O)c2ccccc2)cc1` gave CIT2 TOR yeast inactive, RPL19A TOR yeast inactive, LAP4-GFP MLPCN inactive, AGP1 TOR yeast inactive, MEP2-GFP yeast inactive and s288c autofluor inactive.
Screening O=C(c1ccccc1)c1ccccc1N1C(=O)C=CC1=O returned CIT2 TOR yeast inactive, RPL19A TOR yeast inactive, LAP4-GFP MLPCN 327.2, AGP1 TOR yeast inactive, MEP2-GFP yeast inactive and s288c autofluor inactive.
`C#CCOCCOCCOCCNc1nc(N2CCN(C(=O)CCCCCCCCCCNC(=O)Cn3cc(CCCCCN)nn3)CC2)nc(N2CCN(C(=O)CCCCCCCCCCNC(=O)Cn3cc(CCCCCN)nn3)CC2)n1` gave CIT2 TOR yeast inactive, RPL19A TOR yeast inactive, LAP4-GFP MLPCN 152.2, AGP1 TOR yeast inactive, MEP2-GFP yeast inactive, LAP4-GFP pick2 inactive, MEP2 cherry2 inactive, RPL19A GFP CP2 inactive, CIT2-GFP pick2 inactive and AGP1-GFP pick2 inactive.
Screening CC1=CN2C(=N)/C(=C/c3ccc([N+](=O)[O-])o3)C(=O)N=C2S1 returned CIT2 TOR yeast inactive, RPL19A TOR yeast inactive, LAP4-GFP MLPCN 862.9, AGP1 TOR yeast inactive, MEP2-GFP yeast active, LAP4-GFP pick2 active, MEP2 cherry2 active, RPL19A GFP CP2 inactive, CIT2-GFP pick2 active and AGP1-GFP pick2 243.1.
Screening Cc1cc(Br)c2c(c1)/C(=C/C(=O)c1cccs1)C(=O)N2 returned RPL19A TOR yeast inactive, LAP4-GFP MLPCN inactive, AGP1 TOR yeast inactive, MEP2-GFP yeast inactive and s288c autofluor inactive.
Screening O=C(N/N=C/c1cccnc1)c1ccc(S(=O)(=O)N2CCCCCC2)cc1 returned CIT2 TOR yeast inactive, RPL19A TOR yeast inactive, LAP4-GFP MLPCN inactive, AGP1 TOR yeast inactive and MEP2-GFP yeast inactive.
O=S(=O)(/N=C(/Sc1ccccc1)c1ccccc1)c1ccccc1 was read as CIT2 TOR yeast inactive, RPL19A TOR yeast inactive, LAP4-GFP MLPCN 189.7, AGP1 TOR yeast inactive, MEP2-GFP yeast inactive and s288c autofluor inactive.
